tim23-1 inh = growth inhibitors of tim23-1 mutant yeast. S. cerevisiae tim23-1 growth, BacTiter-Glo luminescence, 24 h. inhibition, % at 20 µM. 330,000 tested, 1.3% active;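 active = growth inhibition of the mutant yeast at or above 50%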;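 also: temperature-sensitive mutant grown at 25 °C; plate controls were DMSO-treated mutant yeast for no effect and medium wells lacking yeast for full effect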
NALP1 inh = inhibitors of NALP1 inflammasome in yeast | S. cerevisiae NALP1/ASC/caspase-1 growth, X-gal OD620, 72 h | 280,000 tested, 0.61% active | AID 2071 | inhibition, % at 10 µM; in the data active = inhibition mostly above about 24%, no sharp cut-off; inactive = mostly below about 32%
NALP3 yeast inh = NALP3 inhibition in yeast; inhibition, % at 10 µM; Yeast reconstituted NLRP3/ASC/caspase-1, beta-gal luminescence, 24 h; 330,000 tested, 0.39% active;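 active = inhibition of 50% or more; inactive = inhibition below 50%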;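 also: plate controls were induced DMSO wells for no effect and uninduced yeast grown without galactose for full effect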
TIM10 inh = growth inhibitors of TIM10 yeast strain; S. cerevisiae TIM10 strain growth, BacTiter-Glo luminescence, 24 h; inhibition, % at 10 µM; 330,000 tested, 1.4% active; AID 463195;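 active = inhibition of 40% or more at the single tested concentration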;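 also: wild-type TIM10 isogenic control strain grown at permissive 25 °C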
tim10-1 inh = tim10-1 yeast growth inhibition; inhibition, % at 20 µM; 330,000 tested, 2.2% active; S. cerevisiae tim10-1 ts strain growth, BacTiter-Glo, 24 h;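 active = inhibition of at least 40%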;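 also: mutant grown at 25 °C; 0% = DMSO wells with yeast and 100% = wells holding no yeast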
V-ATPase pH = yeast V-ATPase proton transport regulation by pHLuorin; 350,000 tested, 0.37% active; S. cerevisiae, pHLuorin cytosolic pH fluorescence; response, % at 10 µM; in the data active = response mostly above about 7.3%, no sharp cut-off; inactive = mostly below about 5.4%; also: actives read high
tim10-1 conf = confirmation of tim10-1 mutant yeast growth inhibitors; shares compounds with tim10-1 inh; S. cerevisiae tim10-1 ts strain growth, BacTiter-Glo, 24 h; inhibition, % at 20 µM; 7,400 tested, 56% active; AID 463213;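 active = inhibition of yeast growth at or above a set limit in either of two repeat tests at 20 µM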;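 also: tim10-1 mutant grown at permissive 25 °C to find synthetic lethal compounds; 0% = DMSO yeast wells and 100% = medium wells without yeast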
Starred values were filed as active, the others as inactive. Sampled rows, rich in hits. Any-hit rate of the full collection: about 4.2%.

Results for Cc1n[nH]c(=S)n1/N=C/c1ccc(-c2ccccc2[N+](=O)[O-])o1 ?
tim23-1 inh: 26; NALP1 inh: 5; NALP3 yeast inh: 28; TIM10 inh: 17; tim10-1 inh: 18; V-ATPase pH: -4

Results for Nc1c(-c2ccc(Cl)cc2)cnc2ncnn12 ?
tim23-1 inh: 6; NALP1 inh: 12; NALP3 yeast inh: 4; TIM10 inh: -1; tim10-1 inh: 2; V-ATPase pH: 1

How did O=C(Cn1nc(Cl)nc1Cl)c1ccccc1 do in these assays?
tim23-1 inh: 12; NALP1 inh: 10; NALP3 yeast inh: 17; TIM10 inh: -10; tim10-1 inh: -4; V-ATPase pH: 2

Results for CCOC(=O)/C=C/C(=O)Nc1cccc([N+](=O)[O-])c1 ?
tim23-1 inh: 38; NALP1 inh: 81*; NALP3 yeast inh: 2; TIM10 inh: 36; tim10-1 inh: 56*; V-ATPase pH: 1; tim10-1 conf: 71*

Results for O=C(Nc1ncc2c(n1)-c1ccccc1CC2)c1ccc(Cl)cc1 ?
tim23-1 inh: 46; NALP1 inh: -1; NALP3 yeast inh: 30; TIM10 inh: 25; tim10-1 inh: 47*; V-ATPase pH: 2; tim10-1 conf: 37*

How did O=S(=O)(c1ccccc1)N1CCN(Cc2cccc(Br)c2)CC1 do in these assays?
tim23-1 inh: 13; NALP3 yeast inh: 17; TIM10 inh: -11; tim10-1 inh: 22; V-ATPase pH: -3

What do the screens show for `COc1ccc(OC)c(-c2cc(C(=O)Nc3c(C)nn(Cc4ccccc4)c3C)no2)c1`?
tim23-1 inh: 16; NALP1 inh: -7; NALP3 yeast inh: 9; TIM10 inh: 25; tim10-1 inh: 41*; V-ATPase pH: 0; tim10-1 conf: 10

What do the screens show for `CS(=O)(=O)c1ccccc1-c1nc(-c2ccc(C(F)(F)F)cc2)no1`?
tim23-1 inh: 44; NALP1 inh: -3; NALP3 yeast inh: 20; TIM10 inh: 28; tim10-1 inh: 40*; V-ATPase pH: -2; tim10-1 conf: 20

Results for O=c1[nH]cnc2scc(C3COc4ccccc4O3)c12 (stereo unspecified) ?
tim23-1 inh: -10; NALP1 inh: -3; NALP3 yeast inh: 6; TIM10 inh: 15; tim10-1 inh: 30; V-ATPase pH: -7

How did NC(=O)CC1C(=O)N(c2ccc(Cl)cc2)C(=S)N1NC(=O)c1cccc(F)c1 (stereo unspecified) do in these assays?
tim23-1 inh: -3; NALP1 inh: 9; NALP3 yeast inh: 3; TIM10 inh: -8; tim10-1 inh: 8; V-ATPase pH: -1

Results for CCC(C)(C)NC(=O)CN(Cc1ccccc1)C(=O)CCC(=O)Nc1nccs1 ?
tim23-1 inh: 8; NALP1 inh: 6; NALP3 yeast inh: 24; TIM10 inh: 5; tim10-1 inh: 11; V-ATPase pH: -3

What do the screens show for `S=C(N/N=C/c1ccccc1Cl)Nc1cccc(Cl)c1Cl`?
tim23-1 inh: 30; NALP3 yeast inh: 32; TIM10 inh: 25; tim10-1 inh: 41*; V-ATPase pH: 0; tim10-1 conf: 16

Results for CC(C)Cn1c(-c2ccccc2F)n[nH]c1=S ?
tim23-1 inh: 12; NALP1 inh: 3; NALP3 yeast inh: 3; TIM10 inh: 2; tim10-1 inh: 17; V-ATPase pH: -1

Results for COCCOc1cc(Nc2nnc(C(F)(F)F)s2)c(Cl)cc1Cl ?
tim23-1 inh: 29; NALP1 inh: 1; NALP3 yeast inh: -22; TIM10 inh: 23; tim10-1 inh: 46*; V-ATPase pH: 3; tim10-1 conf: 27

How did Cn1ncc2c(Nc3ccccc3Cl)nc(Cl)nc21 do in these assays?
tim23-1 inh: 27; NALP1 inh: 6; NALP3 yeast inh: 13; TIM10 inh: 16; tim10-1 inh: 13; V-ATPase pH: 0

How did O=C1CC(Sc2nnc(-c3ccccc3O)o2)C(=O)N1c1ccccc1 (stereo unspecified) do in these assays?
tim23-1 inh: 38; NALP1 inh: -10; NALP3 yeast inh: 17; TIM10 inh: 35; tim10-1 inh: 26; V-ATPase pH: 1

Results for O=C(NCc1ccc(Cl)cc1)C(=O)NCC(c1cccnc1)N1CCN(c2ccc(F)cc2)CC1 (stereo unspecified) ?
tim23-1 inh: -82; NALP1 inh: 2; NALP3 yeast inh: 21; TIM10 inh: -2; tim10-1 inh: -17; V-ATPase pH: -2

How did CCOC(=O)c1ccc(NC(=O)CCc2ccc(C)o2)cc1 do in these assays?
tim23-1 inh: 13; NALP1 inh: -2; NALP3 yeast inh: 17; TIM10 inh: 6; tim10-1 inh: 11; V-ATPase pH: 2

What do the screens show for `O=C1NC(=S)S/C1=C\c1coc2ccc(O)cc2c1=O`?
tim23-1 inh: -18; NALP1 inh: 19; NALP3 yeast inh: 26; TIM10 inh: 2; tim10-1 inh: -12; V-ATPase pH: 0

What do the screens show for `O=C(N1CCC(n2nc(-c3ccccc3)oc2=O)CC1)C1(c2ccc(Cl)cc2)CC1`?
tim23-1 inh: 43; NALP1 inh: -9; NALP3 yeast inh: 22; TIM10 inh: 26; tim10-1 inh: 53*; V-ATPase pH: 0; tim10-1 conf: 2

What do the screens show for `O=C(NCc1ccc(F)cc1)c1ccc(N2CCc3ccccc32)c([N+](=O)[O-])c1`?
tim23-1 inh: 39; NALP1 inh: 28; NALP3 yeast inh: 27; TIM10 inh: 18; tim10-1 inh: 42*; V-ATPase pH: -1; tim10-1 conf: 26

Results for O=C(NCc1ccco1)c1cc2ccc(O)cc2oc1=O ?
tim23-1 inh: 44; NALP1 inh: -2; NALP3 yeast inh: 1; TIM10 inh: 34; tim10-1 inh: 55*; V-ATPase pH: -5; tim10-1 conf: 46*

What do the screens show for `COc1ccc(NC(=O)C(=O)NCCC2CCCCN2S(=O)(=O)c2ccc(F)cc2)cc1` (stereo unspecified)?
tim23-1 inh: 1; NALP3 yeast inh: 17; TIM10 inh: 12; tim10-1 inh: 20; V-ATPase pH: 0

How did N#Cc1cc(N2CCCCC2)c([N+](=O)[O-])cc1C#N do in these assays?
tim23-1 inh: -4; NALP1 inh: 13; NALP3 yeast inh: 10; TIM10 inh: -11; tim10-1 inh: 20; V-ATPase pH: -6

What do the screens show for `COc1cc(/C=C/C(=O)OCC(=O)NCc2ccc3c(c2)OCO3)cc(OC)c1OC`?
tim23-1 inh: -10; NALP3 yeast inh: 11; TIM10 inh: -4; tim10-1 inh: -9; V-ATPase pH: 3

Results for COc1cc(/C=C2\SC(=S)NC2=O)ccc1OS(=O)(=O)c1ccccc1 ?
tim23-1 inh: 23; NALP1 inh: 2; NALP3 yeast inh: -18; TIM10 inh: 26; tim10-1 inh: 43*; tim10-1 conf: 33*
